The supplement of paper PMC11732987, “Enantioselective OTUD7B fragment discovery through chemoproteomics screening and high-throughput optimisation” (Communications Chemistry, 2025)

Assays:
Assay in all cases: log2 ratio of Biotin-Ahx-Ub-VS probe labelling (fragment/DMSO); higher = less target engagement (more negative = stronger competition), active = hit call of the paper (q ≤ 0.05, log2 ratio ≤ -1)
Settings in all cases: compound concentration: 200 uM; treatment time: 3 h
USP34 = USP34 (UniProt Q70CQ2)
Chain of USP34 (Q70CQ2 whole entry, the tested form may be a part): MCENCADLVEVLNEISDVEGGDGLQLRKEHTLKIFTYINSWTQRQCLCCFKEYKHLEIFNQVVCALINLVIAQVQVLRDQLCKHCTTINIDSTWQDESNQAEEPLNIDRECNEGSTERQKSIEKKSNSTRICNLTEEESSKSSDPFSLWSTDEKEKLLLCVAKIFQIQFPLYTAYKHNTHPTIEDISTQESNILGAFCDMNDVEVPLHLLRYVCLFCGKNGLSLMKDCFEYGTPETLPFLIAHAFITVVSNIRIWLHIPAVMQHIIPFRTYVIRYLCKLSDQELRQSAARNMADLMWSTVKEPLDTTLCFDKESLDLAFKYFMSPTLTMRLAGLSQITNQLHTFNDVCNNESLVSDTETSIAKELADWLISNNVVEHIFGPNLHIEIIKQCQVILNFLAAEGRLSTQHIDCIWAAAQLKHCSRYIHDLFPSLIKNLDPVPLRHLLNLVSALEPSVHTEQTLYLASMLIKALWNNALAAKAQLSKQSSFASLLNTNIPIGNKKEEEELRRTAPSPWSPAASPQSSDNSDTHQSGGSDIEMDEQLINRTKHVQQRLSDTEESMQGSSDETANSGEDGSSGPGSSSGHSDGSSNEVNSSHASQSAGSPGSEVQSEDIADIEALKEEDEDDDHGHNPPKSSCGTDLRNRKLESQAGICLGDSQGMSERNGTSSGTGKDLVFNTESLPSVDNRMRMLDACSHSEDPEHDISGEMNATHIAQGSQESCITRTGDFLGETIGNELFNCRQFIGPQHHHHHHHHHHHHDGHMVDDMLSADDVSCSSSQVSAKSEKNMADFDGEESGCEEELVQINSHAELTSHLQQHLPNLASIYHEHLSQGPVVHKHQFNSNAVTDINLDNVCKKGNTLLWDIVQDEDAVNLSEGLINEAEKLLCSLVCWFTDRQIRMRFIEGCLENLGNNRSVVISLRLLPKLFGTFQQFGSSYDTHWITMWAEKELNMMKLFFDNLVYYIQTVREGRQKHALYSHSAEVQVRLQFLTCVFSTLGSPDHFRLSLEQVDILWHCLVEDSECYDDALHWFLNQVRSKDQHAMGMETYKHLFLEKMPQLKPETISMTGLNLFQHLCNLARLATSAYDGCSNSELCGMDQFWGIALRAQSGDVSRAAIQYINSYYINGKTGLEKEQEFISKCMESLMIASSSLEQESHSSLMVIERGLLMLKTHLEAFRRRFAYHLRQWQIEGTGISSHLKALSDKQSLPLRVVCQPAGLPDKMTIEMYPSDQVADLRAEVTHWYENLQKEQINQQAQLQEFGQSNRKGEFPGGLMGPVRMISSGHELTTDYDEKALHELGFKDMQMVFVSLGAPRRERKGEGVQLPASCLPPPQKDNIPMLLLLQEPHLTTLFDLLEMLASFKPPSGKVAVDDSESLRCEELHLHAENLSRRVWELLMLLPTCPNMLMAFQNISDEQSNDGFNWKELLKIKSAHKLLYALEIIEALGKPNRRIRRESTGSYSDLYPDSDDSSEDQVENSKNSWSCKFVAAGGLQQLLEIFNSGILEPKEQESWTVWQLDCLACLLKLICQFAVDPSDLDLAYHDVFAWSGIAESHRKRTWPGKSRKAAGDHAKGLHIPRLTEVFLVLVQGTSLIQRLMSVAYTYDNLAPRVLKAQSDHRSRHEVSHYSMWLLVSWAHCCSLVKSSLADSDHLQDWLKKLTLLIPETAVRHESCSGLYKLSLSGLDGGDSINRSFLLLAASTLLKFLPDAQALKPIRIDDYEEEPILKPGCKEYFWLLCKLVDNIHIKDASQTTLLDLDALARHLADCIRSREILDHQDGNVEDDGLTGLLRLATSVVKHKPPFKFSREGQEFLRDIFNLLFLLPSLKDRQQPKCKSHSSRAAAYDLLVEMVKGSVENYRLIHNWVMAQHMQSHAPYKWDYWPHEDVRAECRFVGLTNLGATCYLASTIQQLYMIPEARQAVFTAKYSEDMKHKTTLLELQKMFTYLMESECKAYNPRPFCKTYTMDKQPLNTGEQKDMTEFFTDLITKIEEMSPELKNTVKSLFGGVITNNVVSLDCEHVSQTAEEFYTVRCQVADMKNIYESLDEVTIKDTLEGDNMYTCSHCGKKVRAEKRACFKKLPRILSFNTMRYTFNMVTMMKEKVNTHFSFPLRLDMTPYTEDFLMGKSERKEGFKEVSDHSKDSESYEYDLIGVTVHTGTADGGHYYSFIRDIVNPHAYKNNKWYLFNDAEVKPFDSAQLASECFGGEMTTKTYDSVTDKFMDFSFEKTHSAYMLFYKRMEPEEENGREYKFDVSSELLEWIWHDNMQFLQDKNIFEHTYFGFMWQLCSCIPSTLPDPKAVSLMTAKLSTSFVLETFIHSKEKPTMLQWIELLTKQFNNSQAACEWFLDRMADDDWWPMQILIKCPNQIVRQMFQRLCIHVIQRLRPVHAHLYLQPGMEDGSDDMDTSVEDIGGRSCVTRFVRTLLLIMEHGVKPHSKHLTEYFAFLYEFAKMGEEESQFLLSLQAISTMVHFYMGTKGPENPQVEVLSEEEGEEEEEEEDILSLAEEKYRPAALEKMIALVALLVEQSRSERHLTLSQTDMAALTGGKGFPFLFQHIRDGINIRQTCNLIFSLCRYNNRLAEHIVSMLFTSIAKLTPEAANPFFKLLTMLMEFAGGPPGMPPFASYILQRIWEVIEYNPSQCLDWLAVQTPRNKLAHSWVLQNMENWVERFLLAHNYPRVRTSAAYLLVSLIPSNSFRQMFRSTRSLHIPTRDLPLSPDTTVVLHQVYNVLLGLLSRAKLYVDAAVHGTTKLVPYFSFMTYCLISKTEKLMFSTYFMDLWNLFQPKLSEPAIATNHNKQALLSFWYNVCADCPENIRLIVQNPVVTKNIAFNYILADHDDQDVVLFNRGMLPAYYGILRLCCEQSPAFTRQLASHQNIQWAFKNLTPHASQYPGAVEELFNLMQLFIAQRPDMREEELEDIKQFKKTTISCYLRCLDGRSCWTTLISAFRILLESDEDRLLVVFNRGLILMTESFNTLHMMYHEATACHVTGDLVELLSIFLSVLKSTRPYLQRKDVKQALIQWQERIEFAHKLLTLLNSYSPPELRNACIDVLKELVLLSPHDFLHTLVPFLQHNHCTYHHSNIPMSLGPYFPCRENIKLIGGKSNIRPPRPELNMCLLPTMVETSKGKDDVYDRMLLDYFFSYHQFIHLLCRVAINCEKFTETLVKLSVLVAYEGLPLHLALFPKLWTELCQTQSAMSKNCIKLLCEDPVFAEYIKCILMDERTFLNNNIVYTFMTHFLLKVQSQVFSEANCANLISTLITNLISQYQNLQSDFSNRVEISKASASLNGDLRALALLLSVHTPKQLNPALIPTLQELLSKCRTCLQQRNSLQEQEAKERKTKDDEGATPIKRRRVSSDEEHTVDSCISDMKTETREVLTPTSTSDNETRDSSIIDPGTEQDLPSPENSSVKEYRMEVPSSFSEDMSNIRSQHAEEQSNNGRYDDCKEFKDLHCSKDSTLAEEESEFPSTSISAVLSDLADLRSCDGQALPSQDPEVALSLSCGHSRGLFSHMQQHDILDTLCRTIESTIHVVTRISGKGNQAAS
Summary of the method: (§1)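 The table lists average log2 ratios of fragment over vehicle, from an unpaired t-test on global-median-normalised Spectronaut label-free quantities. Proteins with ≥2 unique peptides were used. Samples were HEK293T lysate (495 µg) treated in triplicate with fragment at 200 µM or vehicle for 3 h, then with Biotin-Ahx-Ub-VS (0.5 µM final) for 1 h, with labelled DUBs NeutrAvidin-enriched and run by diaPASEF LC-MS/MS.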

USP36 = target: T1, USP36 (UniProt Q9P275)
T1 sequence (whole entry): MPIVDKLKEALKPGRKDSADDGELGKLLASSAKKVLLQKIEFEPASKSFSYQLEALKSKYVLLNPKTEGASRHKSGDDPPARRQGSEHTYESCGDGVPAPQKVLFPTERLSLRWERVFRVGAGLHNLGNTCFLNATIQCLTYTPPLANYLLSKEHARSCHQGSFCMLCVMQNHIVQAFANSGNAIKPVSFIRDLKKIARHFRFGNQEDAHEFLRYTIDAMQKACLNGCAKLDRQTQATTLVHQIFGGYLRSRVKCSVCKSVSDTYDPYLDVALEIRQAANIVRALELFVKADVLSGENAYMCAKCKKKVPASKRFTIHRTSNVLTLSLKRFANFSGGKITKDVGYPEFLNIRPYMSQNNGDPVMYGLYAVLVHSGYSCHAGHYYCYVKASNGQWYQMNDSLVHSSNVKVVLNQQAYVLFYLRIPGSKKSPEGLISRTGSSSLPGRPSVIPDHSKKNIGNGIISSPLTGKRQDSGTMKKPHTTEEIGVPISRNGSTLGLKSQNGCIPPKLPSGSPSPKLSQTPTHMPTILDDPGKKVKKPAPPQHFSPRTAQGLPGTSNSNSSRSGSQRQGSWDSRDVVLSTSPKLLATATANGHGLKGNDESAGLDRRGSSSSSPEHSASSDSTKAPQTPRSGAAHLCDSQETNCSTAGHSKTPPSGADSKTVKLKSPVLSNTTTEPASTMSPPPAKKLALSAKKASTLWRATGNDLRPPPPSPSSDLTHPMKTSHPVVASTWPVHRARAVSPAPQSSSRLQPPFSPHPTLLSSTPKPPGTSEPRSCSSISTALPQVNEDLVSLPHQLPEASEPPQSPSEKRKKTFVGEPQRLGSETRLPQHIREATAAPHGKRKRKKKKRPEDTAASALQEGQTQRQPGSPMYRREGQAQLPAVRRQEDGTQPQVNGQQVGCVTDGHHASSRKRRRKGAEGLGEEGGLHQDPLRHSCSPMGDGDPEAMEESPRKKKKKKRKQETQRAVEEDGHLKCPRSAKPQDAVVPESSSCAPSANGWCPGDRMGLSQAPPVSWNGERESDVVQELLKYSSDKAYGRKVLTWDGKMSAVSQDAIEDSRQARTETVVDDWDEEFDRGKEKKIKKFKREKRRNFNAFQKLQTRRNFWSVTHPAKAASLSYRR
Summary of the method: as §1

USP38 = target: T2, USP38 (UniProt Q8NB14)
T2 sequence (whole entry): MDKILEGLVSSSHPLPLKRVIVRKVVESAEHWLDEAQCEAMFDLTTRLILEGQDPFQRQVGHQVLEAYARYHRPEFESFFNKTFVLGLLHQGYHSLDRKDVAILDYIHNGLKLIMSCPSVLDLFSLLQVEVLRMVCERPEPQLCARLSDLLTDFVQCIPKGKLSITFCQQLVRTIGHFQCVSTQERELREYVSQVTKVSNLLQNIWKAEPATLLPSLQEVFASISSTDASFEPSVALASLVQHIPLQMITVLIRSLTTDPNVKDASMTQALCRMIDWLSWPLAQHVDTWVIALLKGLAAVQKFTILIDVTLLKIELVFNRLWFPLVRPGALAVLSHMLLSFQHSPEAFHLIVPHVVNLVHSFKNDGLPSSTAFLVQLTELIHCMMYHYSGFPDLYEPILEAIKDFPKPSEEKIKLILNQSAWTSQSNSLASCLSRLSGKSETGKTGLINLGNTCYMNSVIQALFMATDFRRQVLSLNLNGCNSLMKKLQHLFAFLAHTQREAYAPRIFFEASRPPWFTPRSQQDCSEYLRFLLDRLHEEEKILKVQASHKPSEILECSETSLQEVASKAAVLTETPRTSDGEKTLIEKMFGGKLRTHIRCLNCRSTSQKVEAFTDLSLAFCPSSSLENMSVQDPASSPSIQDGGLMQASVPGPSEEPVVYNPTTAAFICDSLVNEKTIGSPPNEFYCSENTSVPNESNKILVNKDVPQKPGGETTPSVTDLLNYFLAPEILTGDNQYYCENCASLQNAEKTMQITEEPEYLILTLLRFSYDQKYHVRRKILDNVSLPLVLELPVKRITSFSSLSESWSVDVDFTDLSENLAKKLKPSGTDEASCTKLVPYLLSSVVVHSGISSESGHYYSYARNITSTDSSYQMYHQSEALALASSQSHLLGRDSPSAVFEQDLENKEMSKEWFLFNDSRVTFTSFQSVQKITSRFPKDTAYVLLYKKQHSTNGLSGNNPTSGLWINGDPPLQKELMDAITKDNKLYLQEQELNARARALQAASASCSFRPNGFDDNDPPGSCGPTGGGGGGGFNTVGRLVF
Summary of the method: as §1

USP39 = target: T3, USP39 (UniProt Q53GS9)
T3 sequence (whole entry): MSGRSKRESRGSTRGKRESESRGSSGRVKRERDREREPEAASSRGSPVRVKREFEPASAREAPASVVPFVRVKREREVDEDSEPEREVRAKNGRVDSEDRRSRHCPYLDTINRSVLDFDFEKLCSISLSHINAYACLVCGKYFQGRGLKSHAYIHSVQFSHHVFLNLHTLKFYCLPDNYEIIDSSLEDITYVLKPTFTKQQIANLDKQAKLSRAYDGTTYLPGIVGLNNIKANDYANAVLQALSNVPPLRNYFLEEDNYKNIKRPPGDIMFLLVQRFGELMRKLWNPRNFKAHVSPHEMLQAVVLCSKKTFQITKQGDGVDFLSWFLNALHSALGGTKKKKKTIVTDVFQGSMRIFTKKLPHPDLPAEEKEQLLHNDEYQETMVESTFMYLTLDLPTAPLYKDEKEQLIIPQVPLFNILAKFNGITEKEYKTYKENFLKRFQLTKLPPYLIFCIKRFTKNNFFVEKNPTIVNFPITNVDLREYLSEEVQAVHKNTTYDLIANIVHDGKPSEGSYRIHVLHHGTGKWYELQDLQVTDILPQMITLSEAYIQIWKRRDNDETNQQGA
Summary of the method: as §1

USP4 = target: T4, USP4 (UniProt Q13107)
T4 sequence (whole entry): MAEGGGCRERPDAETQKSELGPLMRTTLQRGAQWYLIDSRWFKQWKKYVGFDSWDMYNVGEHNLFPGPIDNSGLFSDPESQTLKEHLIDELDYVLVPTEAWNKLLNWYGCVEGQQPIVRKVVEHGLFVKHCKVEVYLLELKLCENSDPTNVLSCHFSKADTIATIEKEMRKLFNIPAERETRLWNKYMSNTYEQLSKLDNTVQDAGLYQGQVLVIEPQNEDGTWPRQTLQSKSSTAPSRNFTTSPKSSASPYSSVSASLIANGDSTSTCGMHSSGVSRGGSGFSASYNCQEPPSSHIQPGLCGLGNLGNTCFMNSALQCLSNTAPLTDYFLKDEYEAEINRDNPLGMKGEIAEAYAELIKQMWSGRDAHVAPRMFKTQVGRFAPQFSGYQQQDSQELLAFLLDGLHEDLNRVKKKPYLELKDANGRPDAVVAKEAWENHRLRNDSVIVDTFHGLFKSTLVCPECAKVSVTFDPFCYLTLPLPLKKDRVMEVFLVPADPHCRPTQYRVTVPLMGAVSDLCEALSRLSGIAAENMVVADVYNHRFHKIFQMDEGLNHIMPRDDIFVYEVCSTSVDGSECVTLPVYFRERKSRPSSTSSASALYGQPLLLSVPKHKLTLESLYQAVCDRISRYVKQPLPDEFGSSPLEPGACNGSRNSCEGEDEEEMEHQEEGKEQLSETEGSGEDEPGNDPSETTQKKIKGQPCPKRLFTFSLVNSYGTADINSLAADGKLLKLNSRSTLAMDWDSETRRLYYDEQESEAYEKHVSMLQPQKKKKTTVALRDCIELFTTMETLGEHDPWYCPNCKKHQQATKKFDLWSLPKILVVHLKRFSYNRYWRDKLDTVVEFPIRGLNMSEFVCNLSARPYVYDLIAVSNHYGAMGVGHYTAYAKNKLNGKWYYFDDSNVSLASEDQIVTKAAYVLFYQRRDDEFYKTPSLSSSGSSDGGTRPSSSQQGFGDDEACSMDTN
Summary of the method: as §1

Measured: log2 ratio of Biotin-Ahx-Ub-VS probe labelling

O=C(CCl)N[C@H]1CCS(=O)(=O)c2ccccc21
inactive: USP34 -0.277 | USP36 -0.115 | USP38 -0.13 | USP39 -0.176 | USP4 -0.212
